# GDH-TPI counter-1 = inhibits GDH-TPI coupling enzymes, artifact for Mtb FBA screen | GDH-TPI coupled enzyme counterscreen, NADH absorbance | inhibition, % at 4.8 µM | 1.2% of 360,000 active | AID 588335; in the data active means inhibition above about 30%
# FBA Mtb inh = Mtb fructose-bisphosphate aldolase inhibition. P9WQA3. purified M. tuberculosis FBA, fluorescence read-out. inhibition, % at 1 µM. 2.3% of 360,000 active. AID 588726
# Mtb hypoxia inh = Mtb hypoxia fluorescent reporter inhibition; fluorescence inhibition, % (concentration not given with the values); 0.1% of 300,000 active; M. tuberculosis hypoxia-regulated fluorescent reporter, fluorescence; in the data active means fluorescence inhibition mostly above about 23%, no sharp cut-off; inactive means mostly below about 17%
# Rv3671c protease = Rv3671c (M. tuberculosis) protease inhibition; P9WHR9; inhibition, % at 5.96 µM; 0.048% of 320,000 active; AID 2606; in the data active means inhibition above about 38%;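 further: extracellular domain of Rv3671c used as enzyme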
# FadD28 binding = M. tuberculosis FadD28 bisubstrate binding inhibition; FadD28 bisubstrate probe binding, fluorescence polarization; inhibition, % at 12.5 µM; 0.22% of 360,000 active; AID 588549; in the data active means inhibition above about 8.5%, passing the limit was not always enough
# UGM FP inh = Mtb UDP-galactopyranose mutase inhibition; P9WIQ1; purified UGM, fluorescence polarization probe displacement; inhibition, % at 10 µM; 0.06% of 320,000 active; AID 504406; in the data active means inhibition above about 10%, passing the limit was not always enough
# Target sequence (P9WIQ1 whole entry, looked up): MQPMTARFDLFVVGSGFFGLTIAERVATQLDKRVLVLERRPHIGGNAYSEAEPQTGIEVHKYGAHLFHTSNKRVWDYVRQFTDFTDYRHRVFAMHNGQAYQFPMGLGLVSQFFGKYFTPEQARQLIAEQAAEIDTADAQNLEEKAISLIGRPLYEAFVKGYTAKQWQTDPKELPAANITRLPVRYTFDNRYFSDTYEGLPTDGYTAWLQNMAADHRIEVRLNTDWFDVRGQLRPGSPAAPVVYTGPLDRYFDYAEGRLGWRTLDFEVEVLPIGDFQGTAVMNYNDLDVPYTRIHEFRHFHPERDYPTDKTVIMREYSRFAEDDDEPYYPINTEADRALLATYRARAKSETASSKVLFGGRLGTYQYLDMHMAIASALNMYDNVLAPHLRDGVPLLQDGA
# Mtb FBA inh conf = Mtb FBA inhibition, confirmed | purified M. tuberculosis FBA, fluorescence read-out | inhibition, % at 1 µM | shares compounds with FBA Mtb inh | 78% of 5,600 active
# GDH-TPI counter-2 = counter-screen for M. tuberculosis FBA inhibitors: GDH-TPI coupled enzyme inhibition. shares compounds with FBA Mtb inh. GDH-TPI coupled enzyme counterscreen, fluorescence. inhibition, % at 1 µM. 81% of 5,600 active; in the data active means inhibition above about 10%
# Hits are given with their value; n = inactive; x = not tested or not shown; + = active, no number. Rows were chosen to be rich in hits. Some 3.5% of all compounds tested hit in one or more screens of this group. Unless noted, no stated cut-off is given here; in the data, active means inhibition above about 27%; inactive means the rest.
SMILES,GDH-TPI counter-1,FBA Mtb inh,Mtb hypoxia inh,Rv3671c protease,FadD28 binding,UGM FP inh,Mtb FBA inh conf,GDH-TPI counter-2
C=CCNC(=O)c1ccc(C(=O)c2ccccc2)cc1,n,n,n,n,n,n,x,x
COc1ccc(-c2c(C)nc3c(-c4ccccn4)cnn3c2N)cc1,n,27.3,n,x,n,n,67.6,66.9
COc1cccc2[nH]c(C(=O)NC(C)c3ccccc3)cc12 (configuration not stated),n,50,n,n,n,n,156,117
COC(=O)c1[nH]c2ccc(Cl)cc2c1NC(=O)Oc1ccccc1,n,66.2,x,n,n,n,n,n
COc1ccc2c(c1OC)c(=O)n1c3ccc(OC(C)C(=O)NCCN4CCOCC4)cc3c3ccnc2c31 (configuration not stated),n,91,x,n,n,n,84,68
C[C@@H](C(=O)NCCc1ccccc1F)N1C(=O)N2CCc3c([nH]c4ccccc34)[C@@]2(C)C1=O,n,31.8,x,n,n,n,+,188.2
C=CCOc1ccc(C2C(C#N)=C(N)N(Nc3ccccc3)C3=C2C(=O)CCC3)cc1OC (configuration not stated),n,28.6,n,n,n,n,123.7,90.8
COc1ccc(C2CC=C(C(=O)O)C(c3ccccc3)N2S(=O)(=O)c2ccc(C)cc2)cc1OC (configuration not stated),x,x,n,x,x,x,x,x
CCCCn1c(-c2cccc(Br)c2)nc2cc3[nH]c(=O)c(C(C)C)nc3cc21,n,34.0,n,n,n,n,n,n
COc1ccc(C=Nn2c(C)nc3sc(C)c(C)c3c2=O)cc1OC,x,x,n,x,x,x,x,x
CCN1CC2C3C(=O)N(C)C(=O)C3[C@](Cc3ccccc3)(C1=O)N2C(=O)c1ccc(C)cc1 (some centres not stated),x,x,n,x,x,x,x,x
CC1=CC(c2ccccc2)n2nc(N)nc2N1 (configuration not stated),n,53,n,n,n,n,40,37
Cc1ccc2nc(C)c(C(=O)NN=Cc3ccc(N4CCOCC4)cc3)cc2c1,x,x,n,x,x,x,x,x
Cc1ccc2nc(-c3ccc(NC(=O)CN4C(=O)c5ccccc5C4=O)cc3)sc2c1,n,34.2,n,n,n,n,n,n
O=C1c2ccc(-c3ccc4c(c3)C(=O)N(CCCO)C4=O)cc2C(=O)N1CCCO,n,35.5,n,n,n,n,n,n
COCCn1cc(C(=O)NCc2ccco2)c2c3ccccc3n(C)c2c1=O,n,90.9,n,n,n,n,+,+
NC(=O)C1CCN(C(=O)COc2ccc3ccc(=O)oc3c2)CC1,n,30,x,n,n,n,n,n
Cc1ccc(C=NNC(=O)Cc2cccs2)o1,x,x,n,x,x,x,x,x
COc1ccc2c(c1)c1ncn(Cc3ccc(F)cc3)c(=O)c1n2C,n,50.9,n,n,n,n,n,n
Nc1c(C(=O)NCc2ccco2)nnn1Cc1ccccc1,n,n,n,n,n,n,x,x
CCOC(=O)C1C2COc3ccccc3C2N2C(=O)N(c3ccc(F)cc3)C(=O)[C@]12C (some centres not stated),x,x,n,x,x,x,x,x
COc1ccc(-c2nc(CCNC(=O)c3ccco3)cs2)cc1OC,n,n,n,n,n,n,x,x
O=C(NN=Cc1cc2c(cc1Cl)OCO2)c1cc(-c2ccccc2)n[nH]1,x,x,n,x,x,x,x,x
Cc1ccc2c(n1)sc1c(-c3ccccc3)c(C#N)c(N)nc12,n,69,n,n,n,n,163,168
Fc1ccc(CNc2cnccn2)cc1,n,71,n,n,n,n,n,n
SMILES,GDH-TPI counter-1,FBA Mtb inh,Mtb hypoxia inh,Rv3671c protease,FadD28 binding,UGM FP inh,Mtb FBA inh conf,GDH-TPI counter-2
O=C(C(=Cc1ccccc1)c1ccccc1)N1CCCCC1,x,x,n,x,x,x,x,x
COc1cccc(-c2nn(-c3ccc(C)cc3)cc2C(=O)NCC2CCCO2)c1 (configuration not stated),n,n,n,n,n,n,x,x
CCOC1OC(C(=O)N2CCN(Cc3ccc4c(c3)OCO4)CC2)=CC(C2CCCCC2)C1CCCO (configuration not stated),x,x,n,x,x,x,x,x
Cc1ccc(S(=O)(=O)NN=Cc2c(F)cccc2Cl)cc1,x,x,n,x,x,x,x,x
COc1ccc(NC(=O)C2Cc3c(-c4ccc5c(c4)OCO5)ccnc3O2)cc1 (configuration not stated),n,46.4,x,x,n,x,n,12.1
Cn1c(/C=C/c2ccccc2)nc2ccccc21,n,48,n,n,n,n,199,168
O=C(NCC(O)CO)c1ccc2[nH]c3ccccc3c2c1 (configuration not stated),n,63,n,n,n,n,135,108
COc1cccc2sc(N=CN(C)C)nc12,x,x,n,x,x,x,x,x
COc1ccc2[nH]c(C(=O)N(Cc3ccccn3)Cc3ccccn3)cc2c1,n,34.4,n,n,n,n,132.1,112.9
COC(=O)C1=C(c2ccc(F)cc2OCc2ccccc2)CC2CCC1N2C(=O)NC1CCN(Cc2ccccc2)CC1 (configuration not stated),x,x,n,x,x,x,x,x
O=C(CCl)N(Cc1ccccc1)c1ccccc1,n,n,x,n,n,n,x,x
COc1ccc(S(=O)(=O)Nc2ccc3c(c2)C(=O)N(C(C)CO)CC(C)C(CN(C)S(=O)(=O)c2ccc(F)cc2)O3)cc1 (configuration not stated),x,x,n,x,x,x,x,x
O=[N+]([O-])c1ccc(-c2ccc(C=Nc3c(-c4ccco4)nc4ccccn34)o2)cc1,x,x,n,x,x,x,x,x
COc1ccc(OC)c(/C=C/C(=O)Nc2cccc(S(=O)(=O)N3CCCC3)c2)c1,n,30.0,n,n,n,n,48.7,43.2
c1ccc(CNc2cnccn2)cc1,n,69,n,n,n,n,108,93
Cc1cc(NC(=O)c2ccccc2NS(=O)(=O)c2c(C)c(C)cc(C)c2C)no1,n,n,n,n,n,n,x,x
CN(C)CCCN(CCCNC(=O)C=NO)Cc1ccccc1,x,x,n,x,x,x,x,x
O=C(Nc1ccccn1)c1ccc(Br)c(S(=O)(=O)N2CCCCC2)c1,n,51,n,n,n,n,+,+
Cc1cccc(-c2cc3nc(C)cc(N4CC(C)CC(C)C4)n3n2)c1 (configuration not stated),n,67,x,n,n,n,56,30
COc1ccc2ccc(=O)oc2c1CC(O)C(C)(C)O (configuration not stated),n,66,x,n,n,n,n,n
O=c1c2ccccc2nc2ccccn12,n,109.3,n,n,n,n,163.0,150.5
O=C(CN1C(=O)NC2(CCCCCCC2)C1=O)N1CCN(C(=O)c2ccco2)CC1,n,41.6,x,n,n,n,+,160.8
CCOc1ccc(-c2nc3n(c(=O)c2C#N)CCS3)cc1,n,32.0,n,n,n,n,71.5,61.8
